{"source": "PubChem BioAssay (EPA / NIEHS)", "key": {"[1]": {"biological_target": "Thyroid hormone receptor alpha (Rattus norvegicus) + Thyroid hormone receptor beta (Rattus norvegicus) (UniProt P18113+P63059)", "test": "TOX21_TR_LUC_GH3_Antagonist_Followup: Tox21 GH3 Thyroid Hormone Receptor Antagonism Luciferase Follow-Up Assay (AID 2283942)", "how_it_was_run": "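Antagonist mode: GH3 cells seeded 1,500/well, compounds at 15 concentrations (92 uM to 5nM final) plus T3 at 1.0 nM final, 24 h at 37C. Luciferase read with ONE-Glo after 30 min at room temperature.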"}, "THRB (gene 7068) [2]": {"biological_target": "THRB (gene 7068) (UniProt P10828)", "sequence (P10828 whole entry, looked up, the tested form may be a part)": "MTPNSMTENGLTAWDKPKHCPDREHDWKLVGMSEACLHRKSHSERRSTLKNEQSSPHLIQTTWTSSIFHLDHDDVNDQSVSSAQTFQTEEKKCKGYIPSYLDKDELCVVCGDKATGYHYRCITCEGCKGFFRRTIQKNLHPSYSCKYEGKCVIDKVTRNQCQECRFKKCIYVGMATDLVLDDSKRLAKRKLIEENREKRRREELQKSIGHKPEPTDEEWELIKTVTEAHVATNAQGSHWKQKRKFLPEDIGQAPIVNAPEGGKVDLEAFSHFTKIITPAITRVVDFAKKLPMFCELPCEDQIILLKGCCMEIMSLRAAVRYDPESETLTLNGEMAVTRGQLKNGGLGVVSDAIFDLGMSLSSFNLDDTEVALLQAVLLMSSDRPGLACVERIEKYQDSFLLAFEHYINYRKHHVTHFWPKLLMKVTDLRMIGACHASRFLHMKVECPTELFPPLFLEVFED", "test": "TOX21_TRB_BLA_Antagonist_Followup_ratio: Tox21 Thyroid Hormone Receptor beta Antagonism Beta-lactamase (BLA) Follow-Up Assay, Ratio (AID 2283958)", "how_it_was_run": "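In this antagonist-mode follow-up, a stably integrated GAL4-TRβ LBD fusion drives a UAS-beta-lactamase reporter in HEK293T cells. Loss of ratio signal relative to DMSO after 18 h treatment indicates activity; parallel CellTiter-Glo flags cytotoxicity.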"}, "[3]": {"test": "TOX21_TRB_BLA_Antagonist_Followup_viability: Viability Assessment in the Tox21 Thyroid Hormone Receptor beta Antagonism Beta-lactamase (BLA) Follow-Up Assay (AID 2283961)", "how_it_was_run": "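Viability read as CellTiter-Glo ATP luminescence (loss of signal = cytotoxicity) in the same plates as the TRβ-bla readout. TRβ-LBD/GAL4 UAS-bla HEK293T cells were exposed to compounds, 11 concentrations in triplicate, for 18 h at 37C/5% CO2.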"}, "THRB (gene 7068) [4]": {"biological_target": "THRB (gene 7068) (UniProt P10828)", "test": "TOX21_TRB_COA_Antagonist_Followup_ratio: Tox21 Thyroid Hormone Receptor beta Antagonism through Coactivator Recruitment Follow-Up Assay, Ratio (AID 2283967)", "how_it_was_run": "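Cell-free TR-FRET: GST-TRb LBD (5.0 nM) with fluorescein-SRC-2 peptide (200 nM) and Tb anti-GST antibody (2 nM), 0.10% BSA. 520:495 nm emission ratio normalized to DMSO (0%) and T3 (100%).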"}, "[5]": {"biological_target": "Retinoic acid receptor RXR-alpha (Homo sapiens) (UniProt P19793)", "sequence (P19793 whole entry, looked up, the tested form may be a part)": "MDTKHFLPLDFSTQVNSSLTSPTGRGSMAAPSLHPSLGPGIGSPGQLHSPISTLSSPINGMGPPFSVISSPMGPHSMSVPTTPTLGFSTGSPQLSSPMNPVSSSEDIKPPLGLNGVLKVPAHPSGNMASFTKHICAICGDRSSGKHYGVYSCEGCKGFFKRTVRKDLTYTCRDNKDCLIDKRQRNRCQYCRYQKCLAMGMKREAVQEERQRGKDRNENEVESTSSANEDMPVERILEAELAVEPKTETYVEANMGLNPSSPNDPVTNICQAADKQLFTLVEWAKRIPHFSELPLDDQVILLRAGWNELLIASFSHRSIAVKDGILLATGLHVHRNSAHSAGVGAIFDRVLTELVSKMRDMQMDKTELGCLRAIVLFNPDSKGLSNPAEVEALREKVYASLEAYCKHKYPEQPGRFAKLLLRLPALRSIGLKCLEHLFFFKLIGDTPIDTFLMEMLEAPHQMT", "test": "TOX21_TR_RXR_BLA_Antagonist_Followup_ratio: Tox21 Thyroid Hormone Receptor beta Retinoid X Receptor alpha (RXRa) Antagonism Beta-lactamase (BLA) Follow-Up Assay, Ratio (AID 2283972)", "how_it_was_run": "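Beta-lactamase reporter readout as cleaved/uncleaved substrate ratio (460:530 nm) after 2 h substrate loading at room temperature. GAL4-RXRa bla HEK293T cells were exposed 16 h at 37C to 11-point compound series; loss of signal scored against DMSO baseline.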"}, "PGR (gene 5241) [6]": {"biological_target": "PGR (gene 5241) (UniProt P06401)", "sequence (P06401 whole entry, looked up)": "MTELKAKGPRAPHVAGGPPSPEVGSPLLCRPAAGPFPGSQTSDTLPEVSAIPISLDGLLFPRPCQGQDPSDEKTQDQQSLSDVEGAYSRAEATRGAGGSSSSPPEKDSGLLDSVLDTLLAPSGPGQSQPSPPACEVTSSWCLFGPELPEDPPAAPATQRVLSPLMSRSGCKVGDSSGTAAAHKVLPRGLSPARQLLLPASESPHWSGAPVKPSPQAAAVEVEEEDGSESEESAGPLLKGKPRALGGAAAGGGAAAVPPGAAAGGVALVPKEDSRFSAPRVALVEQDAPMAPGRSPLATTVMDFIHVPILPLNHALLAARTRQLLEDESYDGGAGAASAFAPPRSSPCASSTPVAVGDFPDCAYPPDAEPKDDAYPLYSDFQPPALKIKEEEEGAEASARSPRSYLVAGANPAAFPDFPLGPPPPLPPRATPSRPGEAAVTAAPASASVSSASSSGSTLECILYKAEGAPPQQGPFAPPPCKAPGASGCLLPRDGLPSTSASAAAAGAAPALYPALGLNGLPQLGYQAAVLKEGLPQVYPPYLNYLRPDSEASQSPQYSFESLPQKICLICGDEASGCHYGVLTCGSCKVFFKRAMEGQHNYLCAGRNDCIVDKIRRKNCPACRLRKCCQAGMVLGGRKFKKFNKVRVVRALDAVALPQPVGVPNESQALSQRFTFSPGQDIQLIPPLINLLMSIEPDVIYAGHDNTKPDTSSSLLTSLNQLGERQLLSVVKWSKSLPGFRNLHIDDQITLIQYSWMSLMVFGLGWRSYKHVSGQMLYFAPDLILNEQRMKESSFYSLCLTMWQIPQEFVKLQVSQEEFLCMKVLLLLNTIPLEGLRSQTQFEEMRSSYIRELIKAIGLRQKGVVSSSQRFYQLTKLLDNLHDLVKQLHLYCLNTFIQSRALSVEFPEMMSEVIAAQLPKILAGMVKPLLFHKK", "test": "TOX21_PR_LUC_Followup_Antagonist: Tox21 HEK293 Progesterone Receptor (PR) Antagonism Luciferase Follow-Up Assay (AID 2283938);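 further: curve fitted upward as signal gain over DMSO baseline despite antagonist label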", "how_it_was_run": "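Luminescence from ONE-Glo reagent, measured after 30 min at room temperature, served as readout. Cells (HEK293 carrying PR-A-luc) had been treated 16 h at 37C with DMSO-dissolved compounds. Activity was fitted against DMSO controls.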"}, "[7]": {"test": "TOX21_PR_LUC_Followup_Antagonist_viability: Viability Assessment in the Tox21 HEK293 Progesterone Receptor (PR) Antagonism Luciferase Follow-Up Assay (AID 2283940)", "how_it_was_run": "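Cellular ATP, measured with luciferase-coupled CellTiter-Glo, served as the viability endpoint after HEK293-PR-A-luc cells were exposed to test compounds for 16 h at 37C.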"}, "[8]": {"test": "TOX21_PR_LUC_Followup_Agonist_viability: Viability Assessment in the Tox21 HEK293 Progesterone Receptor (PR) Agonism Luciferase Follow-Up Assay (AID 2283941);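 further: loss of signal means cytotoxicity so actives lower viability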", "how_it_was_run": "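Luminescent ATP quantitation (CellTiter-Glo) serves as the read-out; a drop flags cytotoxic compounds. Cells are HEK293-PR-A-luc grown in 10% charcoal-stripped FBS, plated 3,000/well, and exposed to compound for 16 h.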"}, "THRA (gene 7067)": {"biological_target": "THRA (gene 7067) (UniProt P10827)", "sequence (P10827 whole entry, looked up, the tested form may be a part)": "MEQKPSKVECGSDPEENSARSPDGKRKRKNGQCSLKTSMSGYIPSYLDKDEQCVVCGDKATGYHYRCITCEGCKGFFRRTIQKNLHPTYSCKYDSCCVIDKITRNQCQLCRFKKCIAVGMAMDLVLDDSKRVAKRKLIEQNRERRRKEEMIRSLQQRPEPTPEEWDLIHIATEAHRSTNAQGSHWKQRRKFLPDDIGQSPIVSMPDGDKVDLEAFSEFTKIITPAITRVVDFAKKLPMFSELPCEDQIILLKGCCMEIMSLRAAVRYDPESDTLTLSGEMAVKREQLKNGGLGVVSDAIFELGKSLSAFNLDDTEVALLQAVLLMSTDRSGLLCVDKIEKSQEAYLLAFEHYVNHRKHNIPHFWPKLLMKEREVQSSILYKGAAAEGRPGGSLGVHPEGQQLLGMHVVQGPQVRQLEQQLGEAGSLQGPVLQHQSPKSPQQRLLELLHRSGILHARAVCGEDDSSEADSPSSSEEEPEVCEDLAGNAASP", "test": "TOX21_TRA_COA_Antagonist_Followup_ratio: Tox21 Thyroid Hormone Receptor alpha Antagonism through Coactivator Recruitment Follow-Up Assay, Ratio (AID 2283953)", "how_it_was_run": "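This follow-up to the GH3 luciferase screen checks specificity in a cell-free format. It measures SRC-2 coactivator peptide binding to TRα LBD by TR-FRET and scores loss of ratio signal relative to DMSO.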"}, "PGR (gene 5241) [9]": {"biological_target": "PGR (gene 5241) (UniProt P06401)", "test": "TOX21_PR_LUC_Followup_Agonist: Tox21 HEK293 Progesterone Receptor (PR) Agonism Luciferase Follow-Up Assay (AID 2283937; active means hit-call score of the fitted dose curve at least 0.9, where 1 is the maximum; inactive means score below 0.9)", "how_it_was_run": "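Agonist mode: reporter cells carrying PR-A and luciferase are treated 16 h with test compounds at 37C. Luciferase induction is measured by luminescence and fitted upward against DMSO.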"}}, "note": "Records with an inconclusive call do not appear. Calls of active or inactive are those of the source. How the source made its calls, unless noted: active means hit-call score of the fitted dose curve at least 0.9, where 1 is the maximum; inconclusive means response in the unintended direction; inactive means score below 0.9.", "data": [{"smiles": "CCc1nn(C)c(C(=O)NCc2ccc(C(C)(C)C)cc2)c1Cl", "values": [{"measurement": "outcome", "setting": "[1]", "value": "inactive"}, {"measurement": "outcome", "setting": "THRB (gene 7068) [2]", "value": "inactive"}, {"measurement": "AC50", "setting": "[3]", "value": "4.69 µM (active)"}, {"measurement": "outcome", "setting": "THRB (gene 7068) [4]", "value": "inactive"}, {"measurement": "outcome", "setting": "[5]", "value": "inactive"}]}, {"smiles": "COC(=O)N(OC)c1ccccc1COc1ccn(-c2ccc(Cl)cc2)n1", "values": [{"measurement": "AC50", "setting": "PGR (gene 5241) [6]", "value": "13.6 µM (active)"}, {"measurement": "outcome", "setting": "[7]", "value": "inactive"}, {"measurement": "outcome", "setting": "[8]", "value": "inactive"}, {"measurement": "AC50", "setting": "[1]", "value": "1.09 µM (active)"}, {"measurement": "outcome", "setting": "THRA (gene 7067)", "value": "inactive"}, {"measurement": "AC50", "setting": "THRB (gene 7068) [2]", "value": "4.01 µM (active)"}, {"measurement": "AC50", "setting": "[3]", "value": "14.9 µM (active)"}, {"measurement": "outcome", "setting": "THRB (gene 7068) [4]", "value": "inactive"}, {"measurement": "AC50", "setting": "[5]", "value": "38.3 µM (active)"}]}, {"smiles": "C=CC1(C)OC(=O)N(c2cc(Cl)cc(Cl)c2)C1=O", "note": "(stereo not given)", "values": [{"measurement": "outcome", "setting": "PGR (gene 5241) [6]", "value": "inactive"}, {"measurement": "outcome", "setting": "[7]", "value": "inactive"}, {"measurement": "outcome", "setting": "[8]", "value": "inactive"}]}, {"smiles": "CCCCNC(=O)n1c(NC(=O)OC)nc2ccccc21", "values": [{"measurement": "outcome", "setting": "[1]", "value": "inactive"}, {"measurement": "outcome", "setting": "THRA (gene 7067)", "value": "inactive"}, {"measurement": "outcome", "setting": "THRB (gene 7068) [2]", "value": "inactive"}, {"measurement": "outcome", "setting": "[3]", "value": "inactive"}, {"measurement": "outcome", "setting": "THRB (gene 7068) [4]", "value": "inactive"}, {"measurement": "outcome", "setting": "[5]", "value": "inactive"}]}, {"smiles": "COc1ccc(C(c2ccc(OC)cc2)C(Cl)(Cl)Cl)cc1", "values": [{"measurement": "AC50", "setting": "PGR (gene 5241) [6]", "value": "15.2 µM (active)"}, {"measurement": "outcome", "setting": "[7]", "value": "inactive"}]}, {"smiles": "N#CC(CCc1ccc(Cl)cc1)(Cn1cncn1)c1ccccc1", "note": "(stereo not given)", "values": [{"measurement": "outcome", "setting": "PGR (gene 5241) [9]", "value": "inactive"}, {"measurement": "AC50", "setting": "PGR (gene 5241) [6]", "value": "22.5 µM (active)"}, {"measurement": "outcome", "setting": "[7]", "value": "inactive"}, {"measurement": "outcome", "setting": "[8]", "value": "inactive"}]}, {"smiles": "CN(C)C(=S)SSC(=S)N(C)C", "values": [{"measurement": "AC50", "setting": "[1]", "value": "24.3 µM (active)"}, {"measurement": "outcome", "setting": "THRA (gene 7067)", "value": "inactive"}, {"measurement": "outcome", "setting": "THRB (gene 7068) [2]", "value": "inactive"}, {"measurement": "outcome", "setting": "[3]", "value": "inactive"}, {"measurement": "outcome", "setting": "THRB (gene 7068) [4]", "value": "inactive"}]}, {"smiles": "CO/C=C(/C(=O)OC)c1ccccc1Oc1cc(Oc2ccccc2C#N)ncn1", "values": [{"measurement": "AC50", "setting": "[1]", "value": "3.91 µM (active)"}, {"measurement": "outcome", "setting": "THRA (gene 7067)", "value": "inactive"}, {"measurement": "outcome", "setting": "THRB (gene 7068) [2]", "value": "inactive"}, {"measurement": "AC50", "setting": "[3]", "value": "38.1 µM (active)"}, {"measurement": "outcome", "setting": "THRB (gene 7068) [4]", "value": "inactive"}, {"measurement": "outcome", "setting": "[5]", "value": "inactive"}]}, {"smiles": "CON(C)C(=O)Nc1ccc(Cl)c(Cl)c1", "values": [{"measurement": "outcome", "setting": "[7]", "value": "inactive"}, {"measurement": "outcome", "setting": "[8]", "value": "inactive"}]}, {"smiles": "CCOP(=S)(OCC)SCn1c(=O)oc2cc(Cl)ccc21", "values": [{"measurement": "AC50", "setting": "PGR (gene 5241) [6]", "value": "32.8 µM (active)"}, {"measurement": "outcome", "setting": "[7]", "value": "inactive"}]}, {"smiles": "CC(C)(C)c1ccc(CSc2cnn(C(C)(C)C)c(=O)c2Cl)cc1", "values": [{"measurement": "outcome", "setting": "[3]", "value": "inactive"}]}]}
